Compounds without any hit were thinned out: in the full panel of roughly 83,000, 20% have a hit.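 Each cell line was grown in a 96-well plate and treated with one concentration of compound for 48 hours. Values below 10 were considered active.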 Calls of active or inactive are those of the source.
Columns and labels:
Assay in all cases: NCI-60 one-dose screen, 48 h (100 = growth as untreated, 0 = no growth, -100 = all killed)
Settings in all cases: 10 µM unless noted
K-562 leukemia = test system: K-562 leukemia
MALME-3M melanoma = test system: MALME-3M melanoma
MDA-MB-231 breast = test system: MDA-MB-231 breast
SF-268 CNS = test system: SF-268 CNS
UACC-257 melanoma = test system: UACC-257 melanoma
M14 melanoma = test system: M14 melanoma
HCT-15 colon = test system: HCT-15 colon
PC-3 prostate = test system: PC-3 prostate
SK-MEL-5 melanoma = test system: SK-MEL-5 melanoma
UACC-62 melanoma = test system: UACC-62 melanoma
SK-MEL-28 melanoma = test system: SK-MEL-28 melanoma
RXF 393 renal = test system: RXF 393 renal
SF-295 CNS = test system: SF-295 CNS
SF-539 CNS = test system: SF-539 CNS
HT29 colon = test system: HT29 colon
SNB-75 CNS = test system: SNB-75 CNS
SNB-19 CNS = test system: SNB-19 CNS
U251 CNS = test system: U251 CNS
LOX IMVI melanoma = test system: LOX IMVI melanoma
SK-MEL-2 melanoma = test system: SK-MEL-2 melanoma

Measured: growth

CC(C)Sc1nc(Nc2ccc(S(N)(=O)=O)cc2)c(C#N)c(-c2ccc(F)cc2)n1
inactive: K-562 leukemia 36.3% | MALME-3M melanoma 14.8% | MDA-MB-231 breast 38.6% | SF-268 CNS 39.1% | UACC-257 melanoma 93.3% | M14 melanoma 17.9% | HCT-15 colon 43.5% | PC-3 prostate 40.9% | SK-MEL-5 melanoma 54.3% | UACC-62 melanoma 46.5% | SK-MEL-28 melanoma 78%

COc1cccc(COc2ccc(/C=C3/C(=O)Nc4cc(Cl)ccc43)cc2)c1
inactive: MALME-3M melanoma 96.7% | MDA-MB-231 breast 78.2% | RXF 393 renal 88.7% | SF-268 CNS 99.5% | SF-295 CNS 103% | SF-539 CNS 93% | UACC-257 melanoma 104% | M14 melanoma 104% | HT29 colon 93.8% | SNB-75 CNS 84.2% | SNB-19 CNS 97.5% | U251 CNS 98.9% | PC-3 prostate 84.5% | SK-MEL-5 melanoma 93% | UACC-62 melanoma 86.7% | LOX IMVI melanoma 97.9% | SK-MEL-28 melanoma 102% | SK-MEL-2 melanoma 107%

O=C(c1ccc(Cl)cc1)C1[C@H](c2ccc(Cl)cc2)[C@@H](c2ccccc2)NC12C(=O)Nc1ccc(Br)cc12 (some centres undefined)
active: RXF 393 renal 6.62% | HT29 colon 0.232%
inactive: K-562 leukemia 17% | MALME-3M melanoma 62.7% | MDA-MB-231 breast 37.2% | SF-268 CNS 34.3% | SF-295 CNS 35.4% | SF-539 CNS 59.5% | UACC-257 melanoma 57.7% | M14 melanoma 27.2% | SNB-75 CNS 43.9% | SNB-19 CNS 60.5% | U251 CNS 28.3% | PC-3 prostate 12.8% | UACC-62 melanoma 37.4% | LOX IMVI melanoma 15.3% | SK-MEL-28 melanoma 67.3% | SK-MEL-2 melanoma 38.7%

O=C(N/N=C/c1cccs1)c1[nH]c2ccc(Br)cc2c1-c1ccccc1
inactive: MALME-3M melanoma 58.2% | RXF 393 renal 62.8% | SF-268 CNS 35.3% | SF-295 CNS 15.9% | UACC-257 melanoma 61.2% | SNB-75 CNS 31.4% | SNB-19 CNS 32.3% | U251 CNS 19.1% | PC-3 prostate 26.1% | UACC-62 melanoma 43% | SK-MEL-28 melanoma 60.7% | SK-MEL-2 melanoma 20.3%
active: K-562 leukemia 4.72% | MDA-MB-231 breast 5.46% | SF-539 CNS 2.22% | M14 melanoma 1.81% | HT29 colon -23.3% | SK-MEL-5 melanoma -36.7%

COc1ccc(NC2=CC(=O)C(C)=C(C)C2=O)cc1
inactive: K-562 leukemia 66.6% | MALME-3M melanoma 89.9% | MDA-MB-231 breast 83.8% | RXF 393 renal 102% | SF-268 CNS 101% | SF-295 CNS 105% | SF-539 CNS 105% | UACC-257 melanoma 45.4% | M14 melanoma 95.6% | HT29 colon 109% | SNB-75 CNS 123% | SNB-19 CNS 99.2% | U251 CNS 92% | PC-3 prostate 71.5% | UACC-62 melanoma 95.4% | SK-MEL-28 melanoma 99.4% | SK-MEL-2 melanoma 81.8%

O=C1[C@H]2Cc3c([nH]c4ccccc34)[C@@H](c3ccc(Br)cc3)N2C(=O)CN1C1CCN(Cc2ccccc2)CC1
inactive: MALME-3M melanoma 62.2% | MDA-MB-231 breast 49% | RXF 393 renal 42.7% | SF-268 CNS 37.5% | SF-295 CNS 32.4% | SF-539 CNS 65.4% | UACC-257 melanoma 53.3% | M14 melanoma 35.8% | SNB-75 CNS 51.1% | SNB-19 CNS 47.8% | U251 CNS 32.3% | PC-3 prostate 17% | UACC-62 melanoma 84% | SK-MEL-28 melanoma 70.3% | SK-MEL-2 melanoma 28.8%
active: K-562 leukemia -28.2% | HT29 colon -30.9%

Reference: PubChem BioAssay (NCI)
